Shown is part of a subset that was picked to be rich in hits.
DUX4 txn inh – inhibitors of DUX4-driven ZSCAN4 reporter expression, primary screen, 293T cells, Gaussia and Italica luciferase | AID 1224904, 2016 | 293T-iDUX4 ZSCAN4-Gaussia luciferase reporter, 24 h; stronger effect = lower value | actives 0.8% (n = 37,000) | activity change, negative = inhibition, % (no concentration beside the values);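 active = mean inhibition of at least 10% in the main channel, exceeding the control channel by a set limit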;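 note: 0% = median of neutral control wells and -100% = median of positive control wells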
* hit, by the source's call; ! = not confirmed by another sample.

SMILES | DUX4 txn inh
COc1ccc2c3c(n(C)c2c1)[C@H](CO)N(C(=O)CN1CCOCC1)CC31CCN(C(=O)CC2CC2)CC1 | 5
N#Cc1ccc(-c2ccc(C3[C@@H]4CN(C(=O)Nc5ccc(C(F)(F)F)cc5)C[C@H]3N4)cc2)cc1 (some centres undefined) | -49*!
CC(C)CC#Cc1ccc([C@H]2[C@H](CO)N3CCCCN(S(=O)(=O)Cc4ccccc4)C[C@@H]23)cc1 | 2
O=C(C[C@@H]1C[C@H]2c3cc(NC(=O)Cc4ccncc4)ccc3O[C@H]2[C@@H](CO)O1)NCc1ccc(-c2ccccc2)cc1 | -31*
OC[C@H]1Nc2ccc(-c3cccc(F)c3)cc2[C@H]2[C@@H]1CCN2Cc1ccc(F)cc1 | -32*
CN(C)c1ccc2c(c1)[C@@H]1C[C@H](CC(=O)NCC3CC3)O[C@H](CO)[C@@H]1O2 | 6
CO[C@@H]1CN(C)C(=O)c2cc(NS(=O)(=O)c3ccc(Oc4ccccc4)cc3)ccc2OC[C@@H](C)NC[C@@H]1C | -5
O=C(NC1CCC1)[C@H]1[C@H](CO)[C@H]2Cn3c(ccc(-c4cncnc4)c3=O)[C@@H]1N2CCc1ccccc1 | 8
O=S(=O)(c1ccc(F)cc1)N1CCCCN2[C@H](CO)[C@H](c3ccc(C4=CCCCC4)cc3)[C@@H]2C1 | -42*
COc1ccc2c3c(n(C)c2c1)[C@@H](CO)N(S(C)(=O)=O)CC31CCN(C(=O)C2CCCC2)CC1 | 15
CC(=O)N(C)C[C@@H]1OCc2ccccc2-c2c(n(C)c3ccccc23)C(=O)N([C@@H](C)CO)C[C@H]1C | 17
COCC(=O)N1[C@H](C#N)[C@H](c2ccc(-c3cccnc3)cc2)[C@@H]1CO | -2
COCC#Cc1ccc([C@@H]2[C@@H](CO)N3CCCCN(Cc4ccncc4)C[C@H]23)cc1 | 24
CN(C)C(=O)c1ccc(-c2ccc([C@H]3[C@@H](CO)N4CCCCN(CCC(F)(F)F)C[C@@H]34)cc2)cc1 | 6
CCCNC(=O)N1CC2(CN(C)C2)c2c([nH]c3cc(OC)ccc23)[C@@H]1CO | 16
COc1ccc(NC(=O)Nc2ccc3c(c2)[C@H]2C[C@@H](CC(=O)N[C@@H](C)c4ccccc4)O[C@H](CO)[C@H]2O3)cc1 | 1
CN1CCN(C(=O)[C@H]2[C@H](CO)[C@H]3Cn4c(ccc(-c5cncnc5)c4=O)[C@H]3N2CC2CCCC2)CC1 | -2
C/C=C/c1ccc([C@H]2[C@@H](CO)N3CCCCN(C(=O)Nc4ccc(OC)cc4)C[C@H]23)cc1 | -9
OC[C@H]1[C@@H](c2ccc(C#Cc3cccnc3)cc2)[C@@H]2CN(Cc3ccccc3F)CCCCN12 | -51*
O=C1[C@H](Cc2ccc(F)cc2)CCn2cc(nn2)COC[C@H]2CCCN12 | -4
COc1cccc(S(=O)(=O)N2CCCCN3[C@H](CO)[C@H](c4ccc(C#CC5CC5)cc4)[C@@H]3C2)c1 | -1
Cc1ccccc1S(=O)(=O)N1CC[C@H]2[C@@H](CO)N(C)c3ccc(Br)cc3[C@H]21 | -3
O=C(C[C@@H]1C[C@H]2c3cc(NC(=O)CC4CC4)ccc3O[C@H]2[C@H](CO)O1)NCc1cc(F)ccc1F | -3
C[C@H](NC(=O)C[C@@H]1C[C@H]2c3cc(NC(=O)Nc4ccc(C(F)(F)F)cc4)ccc3O[C@H]2[C@H](CO)O1)c1ccccc1 | -14*
COc1ccc2c3c([nH]c2c1)[C@@H](CO)N(Cc1ccc(Cl)cc1)CC31CCN(C(=O)CN(C)C)CC1 | 0
SMILES | DUX4 txn inh
O=C(C[C@H]1C[C@H]2c3cc(NC(=O)Cc4ccncc4)ccc3O[C@H]2[C@H](CO)O1)NCc1ccc(-c2ccccc2)cc1 | -68*
O=S(=O)(N[C@H]1CC[C@H](CCn2cc(Cc3ccccc3)nn2)O[C@@H]1CO)c1ccccc1F | 2
CC(=O)N1CC[C@@H]2[C@@H](CO)Nc3ccc(-c4cccc(F)c4)cc3[C@@H]21 | 13
Cc1cccc(S(=O)(=O)N2CCCCN3[C@@H](CO)[C@H](c4ccc(-c5ccncc5)cc4)[C@@H]3C2)c1 | -5
N#Cc1cccc(-c2ccc(C3[C@@H]4CN(Cc5ccccc5)C[C@H]3N4)cc2)c1 (some centres undefined) | -27*
COCC(=O)Nc1ccc2c(c1)C(=O)N(C)C[C@H](OC)[C@@H](C)CN(Cc1ccccn1)[C@H](C)CO2 | -1
Cc1noc(C)c1S(=O)(=O)Nc1ccc2c(c1)C(=O)N([C@H](C)CO)C[C@@H](C)[C@H](CN(C)C(=O)Nc1cccc3ccccc13)OCCCC[C@@H](C)O2 | 4
CCC(=O)N1[C@@H](CO)[C@@H]2c3ccccc3N(C(=O)NC(C)C)C[C@@H]21 | -6
COc1cccc(CN2C[C@@H]3N[C@H](C2)C3c2ccc(-c3ccccc3F)cc2)c1 (some centres undefined) | -19*!
C[C@H](CO)N1C[C@H](C)[C@@H](CN(C)Cc2cccc(C(=O)O)c2)OCc2ccccc2-c2c(n(C)c3ccccc23)C1=O | -1
O=C(C[C@H]1CC[C@@H]2[C@H](COC[C@H](O)CN2S(=O)(=O)c2ccccc2)O1)NCCN1CCCC1 | 6
CCCNC(=O)C[C@@H]1CC[C@@H]2[C@H](COC[C@H](O)CN2C(=O)Nc2ccc3c(c2)OCO3)O1 | -1
C(=C\c1ccc(C2[C@@H]3CN(Cc4ccc5c(c4)OCO5)C[C@H]2N3)cc1)/c1ccccc1 (some centres undefined) | -41*!
C[C@H]1CN([C@@H](C)CO)C(=O)CCCn2nncc2CO[C@H]1CN(C)Cc1ccc(O)cc1 | 0
COc1ccc(S(=O)(=O)Nc2ccc3c(c2)C(=O)N([C@@H](C)CO)C[C@H](C)[C@H](CN(C)Cc2ccncc2)O3)cc1 | 1
CCC(=O)N1CC2(C1)CN(C(=O)Nc1ccccc1F)[C@@H](CO)c1[nH]c3cc(OC)ccc3c12 | 13
COc1ccc2c3c(n(C)c2c1)[C@H](CO)N(CC1CC1)CC31CN(C(=O)NC2CCCC2)C1 | 2
C[C@@H](O)C#Cc1ccc([C@H]2[C@@H](CO)N3CCCCN(C(=O)c4ccc5c(c4)OCO5)C[C@H]23)cc1 | -32*
CC(=O)N1[C@@H]2Cn3c(ccc(C4=CCCCC4)c3=O)[C@H]1[C@@H](C(=O)NC1CCCC1)[C@@H]2CO | -1
O=C(C[C@@H]1C[C@@H]2c3cc(NC(=O)Nc4ccc(C(F)(F)F)cc4)ccc3O[C@@H]2[C@H](CO)O1)NCc1ccc(Cl)cc1 | 3
O=C([C@H]1[C@H](CO)[C@H]2Cn3c(ccc(C4=CCCCC4)c3=O)[C@@H]1N2Cc1nccs1)N1CCCCC1 | -6
O=C(C[C@@H]1CC[C@@H]2[C@H](COC[C@H](O)CN2CC2CCOCC2)O1)N1CCOCC1 | 3
O=C(C[C@@H]1C[C@@H]2c3cc(NC(=O)Cc4ccncc4)ccc3O[C@@H]2[C@H](CO)O1)NCc1cc(F)ccc1F | 7
CNC(=O)C[C@@H]1CC[C@@H]2[C@H](COC[C@@H](O)CN2Cc2ccncc2)O1 | 6
CC(C)NC(=O)N1CC2(C1)[C@H](c1ccccc1)[C@@H](CO)N2Cc1cccnc1 | 5
CN(C)CC(=O)Nc1ccc2c(c1)[C@@H]1C[C@@H](CC(=O)NCc3ccc(-c4ccccc4)cc3)O[C@H](CO)[C@@H]1O2 | -5
CCS(=O)(=O)N1CCCCN2[C@@H](CO)[C@@H](c3ccc(-c4ccccc4F)cc3)[C@@H]2C1 | 13
Cc1ccccc1S(=O)(=O)N1CCCCN2[C@H](C1)[C@H](c1ccc(-c3cccc(F)c3)cc1)[C@@H]2CO | -19*
CC(C)NC(=O)N1CC2(C1)[C@H](c1ccccc1)[C@@H](CO)N2C(=O)C1CCOCC1 | 0
